# From the supplement of paper PMC8728848
# About 410 targets per protein were measured; listed, in parts, are those with the strongest signals and a random draw of the rest.
# B1: Pwp1 (Candida glabrata) (protein)
# chain: MGSSHHHHHHSSGLVPRGSHMASANPISITNVCQFPDNWARTAGFQATTVRLGLTIASNTYKELLNYPGLFNFATQKATVTQPNFSISGFPFFTGLYGLTVWPINLLVELQGYFVPPESGNYTFTLQGSDDAAILFFANPSTFACGSQNDWPQPREADITVTDTLVPSRTLYLVKGVAYPIRIAYYNGSGDGKLNVSFKDPSGTTHTDWKGYVWQYSNTCSTCTYT
# What was measured:
# Test in all cases: glycan array binding signal (z-score within array); higher = stronger binding
# Conditions in all cases: glycan notation: IUPAC condensed, linker removed
# [1] = target: Fuc(a1-2)Gal(b1-3)GalNAc(b1-4)[Neu5Ac(a2-3)]Gal(b1-4)Glc
# Method in brief: (§1)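 Glycan array data came from 3228 arrays in the Consortium for Functional Glycomics database, and only arrays with an available protein sequence were kept. Glycan names were put into IUPAC-condensed notation, and columns mapping to the same glycan were averaged. The binding signal is a within-array Z-score, averaged across arrays of one protein sequence run at different concentrations or buffers and across linkers. A negative Z-score can be read as non-binding.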
# [2] = target: Fuc(a1-2)Gal(b1-4)Glc6S
# Method in brief: as §1
# [3] = target: Fuc(a1-2)Gal(b1-4)GlcNAc
# Method in brief: as §1
# [4] = target: Fuc(a1-2)Gal3S(b1-4)GlcNAc
# Method in brief: as §1
# [5] = target: Fuc(a1-2)[Gal(a1-3)]Gal(b1-3)GlcNAc(b1-3)GalNAc
# Method in brief: as §1
# [6] = target: Fuc(a1-2)[Gal(a1-3)]Gal(b1-3)GlcNAc(b1-6)GalNAc
# Method in brief: as §1
# [7] = target: Fuc(a1-2)[Gal(a1-3)]Gal(b1-4)Glc
# Method in brief: as §1
# [8] = target: Fuc(a1-2)[Gal(a1-3)]Gal(b1-4)GlcNAc(b1-2)Man(a1-3)[Fuc(a1-2)[Gal(a1-3)]Gal(b1-4)GlcNAc(b1-2)Man(a1-6)]Man(b1-4)GlcNAc(b1-4)[Fuc(a1-6)]GlcNAc
# Method in brief: as §1
# [9] = target: Fuc(a1-2)[GalNAc(a1-3)]Gal(b1-3)GlcNAc(b1-3)GalNAc
# Method in brief: as §1
# [10] = target: Fuc(a1-2)[GalNAc(a1-3)]Gal(b1-4)GlcNAc(b1-3)GalNAc
# Method in brief: as §1
# [11] = target: Fuc(a1-2)[GalNAc(a1-3)]Gal(b1-4)GlcNAc(b1-6)GalNAc
# Method in brief: as §1
# [12] = target: Fuc(a1-2)[GalNAc(a1-3)]Gal(b1-4)[Fuc(a1-3)]GlcNAc(b1-3)GalNAc
# Method in brief: as §1
# [13] = target: Fuc(a1-3)[Gal(b1-4)]GlcNAc(b1-3)Gal(b1-3)[Fuc(a1-4)]GlcNAc
# Method in brief: as §1
# [14] = target: Fuc(a1-3)[Gal3S(b1-4)]GlcNAc6S
# Method in brief: as §1
# [15] = target: Fuc(a1-3)[GalNAc(b1-4)]GlcNAc
# Method in brief: as §1
# [16] = target: Gal(a1-4)GlcNAc
# Method in brief: as §1
# [17] = target: Gal(b1-3)Gal
# Method in brief: as §1
# [18] = target: Gal(b1-3)Gal(b1-4)GlcNAc
# Method in brief: as §1
# [19] = target: Gal(b1-3)GalNAc(b1-4)Gal(b1-4)Glc
# Method in brief: as §1
# [20] = target: Gal(b1-3)GlcNAc
# Method in brief: as §1
# [21] = target: Gal(b1-3)GlcNAc(b1-6)Gal(b1-4)GlcNAc
# Method in brief: as §1
# [22] = target: Gal(b1-4)GlcNAc(b1-2)[Gal(b1-4)GlcNAc(b1-4)]Man(a1-3)[Gal(b1-4)GlcNAc(b1-2)Man(a1-6)]Man(b1-4)GlcNAc(b1-4)GlcNAc
# Method in brief: as §1
# [23] = target: Gal(b1-4)GlcNAc(b1-2)[Gal(b1-4)GlcNAc(b1-6)]Man(a1-6)[Gal(b1-4)GlcNAc(b1-2)Man(a1-3)]Man(b1-4)GlcNAc(b1-4)GlcNAc
# Method in brief: as §1
# [24] = target: Gal(b1-4)GlcNAc(b1-3)Gal(b1-4)GlcNAc(b1-3)Gal(b1-4)GlcNAc(b1-3)Gal(b1-4)GlcNAc(b1-3)Gal(b1-4)GlcNAc(b1-2)Man(a1-3)[Gal(b1-4)GlcNAc(b1-3)Gal(b1-4)GlcNAc(b1-3)Gal(b1-4)GlcNAc(b1-3)Gal(b1-4)GlcNAc(b1-3)Gal(b1-4)GlcNAc(b1-2)Man(a1-6)]Man(b1-4)GlcNAc(b1-4)[Fuc(a1-6)]GlcNAc
# Method in brief: as §1
# [25] = target: Gal(b1-4)GlcNAc(b1-3)Gal(b1-4)GlcNAc(b1-3)Gal(b1-4)GlcNAc(b1-3)Gal(b1-4)GlcNAc(b1-3)Gal(b1-4)GlcNAc(b1-2)[Gal(b1-4)GlcNAc(b1-3)Gal(b1-4)GlcNAc(b1-3)Gal(b1-4)GlcNAc(b1-3)Gal(b1-4)GlcNAc(b1-3)Gal(b1-4)GlcNAc(b1-6)]Man(a1-6)[Gal(b1-4)GlcNAc(b1-3)Gal(b1-4)GlcNAc(b1-3)Gal(b1-4)GlcNAc(b1-3)Gal(b1-4)GlcNAc(b1-3)Gal(b1-4)GlcNAc(b1-2)Man(a1-3)]Man(b1-4)GlcNAc(b1-4)[Fuc(a1-6)]GlcNAc
# Method in brief: as §1
# [26] = target: Gal(b1-4)GlcNAc(b1-3)[Fuc(a1-3)GlcNAc(b1-6)]Gal(b1-4)Glc
# Method in brief: as §1
# [27] = target: Gal3S(b1-4)Glc
# Method in brief: as §1
# [28] = target: Gal3S(b1-4)[Fuc(a1-3)]Glc6S
# Method in brief: as §1
# [29] = target: Gal4S(b1-4)GlcNAc
# Method in brief: as §1
# [30] = target: GalNAc(a1-3)GalNAc(b1-3)Gal(a1-4)Gal(b1-4)GlcNAc
# Method in brief: as §1
# [31] = target: GalNAc(b1-3)Gal(a1-4)Gal(b1-4)GlcNAc(b1-3)Gal(b1-4)Glc
# Method in brief: as §1
# [32] = target: GlcNAc(a1-4)Gal(b1-4)GalNAc
# Method in brief: as §1
# [33] = target: GlcNAc(a1-4)Gal(b1-4)GlcNAc(b1-3)Gal(b1-4)Glc
# Method in brief: as §1
# [34] = target: GlcNAc(b1-2)[GlcNAc(b1-4)]Man(a1-3)[GlcNAc(b1-2)Man(a1-6)]Man(b1-4)GlcNAc(b1-4)GlcNAc
# Method in brief: as §1
# [35] = target: GlcNAc(b1-3)Gal(b1-4)GlcNAc(b1-2)[GlcNAc(b1-3)Gal(b1-4)GlcNAc(b1-6)]Man(a1-6)[GlcNAc(b1-3)Gal(b1-4)GlcNAc(b1-2)Man(a1-3)]Man(b1-4)GlcNAc(b1-4)GlcNAc
# Method in brief: as §1
# [36] = target: GlcNAc(b1-4)Gal(b1-4)GlcNAc
# Method in brief: as §1
# [37] = target: Man(a1-3)[Man(a1-6)]Man
# Method in brief: as §1
# [38] = target: Neu5Ac(a2-3)Gal(b1-3)GalNAc(b1-4)[Neu5Ac(a2-8)Neu5Ac(a2-3)]Gal(b1-4)Glc
# Method in brief: as §1
# [39] = target: Neu5Ac(a2-3)Gal(b1-3)GlcNAc(b1-2)Man(a1-3)[Neu5Ac(a2-3)Gal(b1-3)GlcNAc(b1-2)Man(a1-6)]Man(b1-4)GlcNAc(b1-4)GlcNAc
# Method in brief: as §1
# [40] = target: Neu5Ac(a2-3)Gal(b1-3)GlcNAc(b1-3)GalNAc
# Method in brief: as §1
# [41] = target: Neu5Ac(a2-3)Gal(b1-3)[Fuc(a1-4)]GlcNAc
# Method in brief: as §1
# [42] = target: Neu5Ac(a2-3)Gal(b1-3)[GlcNAc(b1-6)]GalNAc
# Method in brief: as §1
# [43] = target: Neu5Ac(a2-3)Gal(b1-3)[Neu5Ac(a2-6)]GalNAc
# Method in brief: as §1
# [44] = target: Neu5Ac(a2-3)Gal(b1-4)GlcNAc(b1-2)Man(a1-3)[Neu5Ac(a2-3)Gal(b1-4)GlcNAc(b1-2)Man(a1-6)]Man(b1-4)GlcNAc(b1-4)[Fuc(a1-6)]GlcNAc
# Method in brief: as §1
# [45] = target: Neu5Ac(a2-3)Gal(b1-4)GlcNAc(b1-2)[Neu5Ac(a2-3)Gal(b1-4)GlcNAc(b1-6)]Man(a1-6)[Neu5Ac(a2-3)Gal(b1-4)GlcNAc(b1-2)Man(a1-3)][GlcNAc(b1-4)]Man(b1-4)GlcNAc(b1-4)GlcNAc
# Method in brief: as §1
# [46] = target: Neu5Ac(a2-3)Gal(b1-4)GlcNAc(b1-3)Gal(b1-4)GlcNAc(b1-3)GalNAc
# Method in brief: as §1
# [47] = target: Neu5Ac(a2-3)Gal(b1-4)[Fuc(a1-3)]GlcNAc(b1-2)Man
# Method in brief: as §1
# [48] = target: Neu5Ac(a2-6)Gal(b1-4)GlcNAc(b1-2)Man(a1-3)[Man(a1-6)]Man(b1-4)GlcNAc(b1-4)GlcNAc
# Method in brief: as §1
# [49] = target: Neu5Ac(a2-6)Gal(b1-4)GlcNAc(b1-2)Man(a1-6)[Man(a1-3)]Man(b1-4)GlcNAc(b1-4)GlcNAc
# Method in brief: as §1
# [50] = target: Neu5Ac(a2-6)Gal(b1-4)GlcNAc(b1-6)[Gal(b1-3)]GalNAc
# Method in brief: as §1
# [51] = target: Neu5Ac(a2-8)Neu5Ac(a2-3)Gal(b1-4)Glc
# Method in brief: as §1
# [52] = target: Neu5Ac(a2-8)Neu5Ac(a2-8)Neu5Ac(a2-3)Gal(b1-4)Glc
# Method in brief: as §1
# [53] = target: Neu5Ac(b2-6)GalNAc
# Method in brief: as §1
# [54] = target: Neu5Gc(a2-8)Neu5Gc(a2-6)Gal(b1-4)GlcNAc
# Method in brief: as §1
binder,measurement,setting,value
B1,glycan array binding signal (z-score),[1],2.14
same,glycan array binding signal (z-score),[2],-0.871
same,glycan array binding signal (z-score),[3],0.296
same,glycan array binding signal (z-score),[4],0.714
same,glycan array binding signal (z-score),[5],0.778
same,glycan array binding signal (z-score),[6],0.51
same,glycan array binding signal (z-score),[7],-0.087
same,glycan array binding signal (z-score),[8],0.301
same,glycan array binding signal (z-score),[9],2.44
same,glycan array binding signal (z-score),[10],2.36
same,glycan array binding signal (z-score),[11],0.906
same,glycan array binding signal (z-score),[12],-0.825
same,glycan array binding signal (z-score),[13],3.12
same,glycan array binding signal (z-score),[14],1.94
same,glycan array binding signal (z-score),[15],-1.67
same,glycan array binding signal (z-score),[16],0.974
same,glycan array binding signal (z-score),[17],0.861
same,glycan array binding signal (z-score),[18],-0.314
same,glycan array binding signal (z-score),[19],1.92
same,glycan array binding signal (z-score),[20],0.448
same,glycan array binding signal (z-score),[21],-1.46
same,glycan array binding signal (z-score),[22],-0.345
same,glycan array binding signal (z-score),[23],0.454
same,glycan array binding signal (z-score),[24],-0.637
same,glycan array binding signal (z-score),[25],-3.11
same,glycan array binding signal (z-score),[26],-1
same,glycan array binding signal (z-score),[27],0.803
same,glycan array binding signal (z-score),[28],-0.627
same,glycan array binding signal (z-score),[29],0.267
same,glycan array binding signal (z-score),[30],-0.037
same,glycan array binding signal (z-score),[31],1.77
same,glycan array binding signal (z-score),[32],-1.74
same,glycan array binding signal (z-score),[33],1.72
same,glycan array binding signal (z-score),[34],0.374
same,glycan array binding signal (z-score),[35],0.839
same,glycan array binding signal (z-score),[36],-2.23
same,glycan array binding signal (z-score),[37],-1.51
same,glycan array binding signal (z-score),[38],0.23
same,glycan array binding signal (z-score),[39],1.89
same,glycan array binding signal (z-score),[40],0.585
same,glycan array binding signal (z-score),[41],-1.74
same,glycan array binding signal (z-score),[42],3.78
same,glycan array binding signal (z-score),[43],0.612
same,glycan array binding signal (z-score),[44],0.747
same,glycan array binding signal (z-score),[45],2.29
same,glycan array binding signal (z-score),[46],0.411
same,glycan array binding signal (z-score),[47],-1.41
same,glycan array binding signal (z-score),[48],-0.785
same,glycan array binding signal (z-score),[49],0.335
same,glycan array binding signal (z-score),[50],-1.62
same,glycan array binding signal (z-score),[51],0.642
same,glycan array binding signal (z-score),[52],-0.355
same,glycan array binding signal (z-score),[53],1.13
same,glycan array binding signal (z-score),[54],1.17
